RN4220 kill – growth inhibition of S. aureus RN4220, primary screen, OD600; 16 h; inhibition, % (test concentration not listed); actives 0.33% (n = 330,000); in the data active = inhibition above about 85%;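 also: plate controls were untreated cells for no effect and reference antibiotic for full effect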
TcdB GH inh – TcdB glycohydrolase inhibitors, primary screen, biochemical, single point, plate reader; Toxin B (Clostridioides difficile), P18177; TcdB glycohydrolase enzymatic assay; inhibition, % at 9.99 µM; actives 0.24% (n = 350,000); AID 652162, 2013; in the data active = inhibition above about 10%
Mtb hypoxia rep – PubChem AID 1159583 | M. tuberculosis hypoxia-regulated fluorescent reporter, fluorescence | fluorescence inhibition, % (concentration not given with the values) | actives 0.1% (n = 300,000); in the data active = fluorescence inhibition mostly above about 23%, no sharp cut-off; inactive = mostly below about 17%
MazEF act – activators of E. coli MazEF toxin-antitoxin RNase, primary screen, biochemical, fluorescence, uHTS | Endoribonuclease toxin MazF (Escherichia coli (strain K12)), P0AE70 | FAM/BHQ RNA-DNA oligo cleavage fluorescence, 5 h | activation, % at 20 µM | actives 0.32% (n = 350,000) | AID 504720, 2011; in the data active = activation above about 50%
Target sequence (P0AE70 whole entry, looked up): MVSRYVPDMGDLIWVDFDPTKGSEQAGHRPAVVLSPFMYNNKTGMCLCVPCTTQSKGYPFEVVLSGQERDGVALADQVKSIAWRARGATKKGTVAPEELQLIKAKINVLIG
PfHsp40 yeast – rescue of yeast from PfHsp40 toxicity, primary screen, S. cerevisiae, ATP luminescence; growth rescue, % at 12.5 µM; AID 504582, 2011; actives 0.68% (n = 340,000); S. cerevisiae expressing PfHsp40, growth rescue; in the data active = growth rescue above about 28%, passing the limit was not always enough;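 also: yeast W303a lacking pdr1 and pdr3 grown in galactose medium; growth measured after three days at 30 °C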
ugtP null kill – growth inhibition of ugtP-null S. aureus, primary screen, RN4220 ugtP deletion, OD600; 16 h; growth inhibition, % (test concentration not listed); actives 0.54% (n = 330,000); AID 1259309, 2017; in the data active = growth inhibition above about 68%;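 also: plate controls were untreated wells for no effect and antibiotic for full effect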
The depositor's hits bear a star; ? = inconclusive; nt = no result shown; + = active, no number. Shown are actives, neighbours in structure and some others; about 1.3% of the full set was active somewhere.

SMILES | RN4220 kill | TcdB GH inh | Mtb hypoxia rep | MazEF act | PfHsp40 yeast | ugtP null kill
COc1ccc(NC(=O)CSc2nc3nc(C)cc(C)c3c(=O)[nH]2)cc1OC | -7 | 0 | -3 | -13 | -1 | -7
O=C(COC(=O)c1ccccc1C(F)(F)F)NC(=O)NCc1ccco1 | 6 | 0 | 7 | 7 | 0 | 6
NC(Cc1ccccc1Sc1ccccc1)=NO | 1 | nt | 4 | nt | nt | -1
O=S(=O)(Nc1ccc(-c2csc(-c3ccccc3)n2)cc1)c1ccc(F)cc1 | 5 | nt | nt | -4 | ? | -9
O=C(COC(=O)c1ccccc1C(=O)c1ccccc1)Nc1ccc(SC(F)F)cc1 | 5 | nt | -3 | 1 | 94* | -5
Cc1ccc(S(=O)(=O)NCC[C@H]2CC[C@@H](NC(=O)c3cccc(F)c3)[C@H](CO)O2)cc1 | nt | 0 | nt | nt | nt | nt
O=S1(=O)C2CC3CC[C@]2(CN1Cc1cccc(F)c1)O3 (some centres not stated) | 3 | nt | 11 | nt | nt | 0
CCCCN(C)c1c(C)nc2ccc(C(=O)NCc3cccs3)cn12 | nt | 18* | nt | nt | nt | nt
COc1ccccc1C=NNc1nncc2ccccc12 | 2 | nt | 3 | nt | nt | 3
Nc1c(Cl)cc(Cl)cc1C(=O)OCC(=O)NC1CC1 | 1 | nt | 10 | 8 | 124* | 0
Cc1nc(-n2[nH]c3c(c2=O)CCCC3)[nH]c(=O)c1Cc1ccccc1 | 69 | nt | 5 | 63* | 52* | 64
CCc1ccccc1NC(=O)CN1CCN(CC(=O)NCc2ccc(Cl)cc2)CC1 | 11 | 14* | 10 | 5 | -1 | 4
CCCS(=O)(=O)c1c(S(=O)(=O)CCC)c2c(C)cccn2c1C(N)=O | 4 | nt | 4 | 1 | -1 | -3
C[C@@H]1CN([C@@H](C)CO)C(=O)c2cccc(N(C)C)c2O[C@H]1CN(C)C(=O)Nc1ccc(C(F)(F)F)cc1 | nt | 0 | nt | nt | nt | nt
COCC(=O)N(C)C[C@@H]1Oc2ncc(-c3ccccc3F)cc2C(=O)N([C@H](C)CO)C[C@H]1C | nt | 2 | nt | nt | nt | nt
Cc1ccc2nc(NCc3ccco3)c(C=NCc3ccco3)c(=O)n2c1 | 1 | nt | 1 | 7 | -2 | -2
CNC(=O)C[C@@H]1CC[C@@H]2[C@H](COc3ccc(NC(=O)c4ccc(OC)cc4)cc3C(=O)N2C)O1 | nt | 1 | nt | nt | nt | nt
Cc1cccc(NC(=O)CCOc2ccccc2)c1C | 3 | 0 | 15 | 2 | 2 | 3
CCOc1ccc(-n2c(O)c(/C=N/NC(=O)C3COc4ccccc4O3)c3ccccc3c2=O)cc1 (configuration not stated) | nt | nt | nt | -3 | 303* | nt
CO[C@@H]1CN(C)C(=O)c2cc(NC(=O)NC(C)C)ccc2OC[C@@H](C)N(S(C)(=O)=O)C[C@H]1C | nt | 16* | nt | nt | nt | nt
CC(=O)Nc1ccc(-c2ccc(NC(C)=O)c(O)c2)cc1O | -1 | -1 | 5 | -1 | 0 | -2
CN(C)CC(=O)N1[C@@H](C#N)[C@H](c2ccccc2-c2cccc(C(=O)N(C)C)c2)[C@@H]1CO | nt | 1 | nt | nt | nt | nt
Cc1[nH]nc(-c2ccc(O)cc2O)c1Oc1ccccc1 | 7 | 11* | 6 | 7 | 1 | -19
C[C@H]1CN([C@@H](C)CO)C(=O)c2cccc(NS(C)(=O)=O)c2O[C@@H]1CN(C)C(=O)Nc1ccccc1 | nt | -1 | nt | nt | nt | nt
CCCOC(=O)c1ccc(-[n+]2c(-c3ccccc3)cc(-c3ccccc3)cc2-c2ccccc2)cc1 | 101* | 0 | nt | 25 | 2 | 100*
SMILES | RN4220 kill | TcdB GH inh | Mtb hypoxia rep | MazEF act | PfHsp40 yeast | ugtP null kill
CCOC(=O)c1c(NC(=O)CN2C(=O)N(C)C3(CCCCC3)C2=O)sc(C(=O)N(C)C)c1C | 3 | 2 | 25* | 5 | 1 | -4
Nc1nc2nc(-c3ccc(OCc4ccccc4)cc3)cc(C(F)(F)F)n2n1 | 11 | nt | 3 | 58* | -1 | 14
Cc1ccc(C2CC2C(=O)NNC(=S)Nc2cccc(Cl)c2)cc1 (configuration not stated) | -7 | nt | 4 | 2 | 79* | -8
O=[N+]([O-])c1ccc(C(O)C(CO)NC(=S)Nc2ccccc2)cc1 (configuration not stated) | 9 | 2 | 20 | 14 | -1 | 39
O=C(COC(=O)c1ccc([N+](=O)[O-])o1)NCc1ccccc1 | 2 | 8 | 1 | 3 | 2 | 6
CC(NC(=S)Nc1ccc(OC(F)F)c(Cl)c1)C(C)(C)C (configuration not stated) | 10 | 3 | 28* | 3 | 0 | 30
O=C(CSc1ccc(-c2ccccn2)nn1)c1ccccc1 | 7 | 1 | 10 | 2 | 401* | 6
Nc1nc2nc(-c3ccc(Cl)cc3)cc(C(F)(F)F)n2n1 | 4 | 1 | -10 | 3 | -1 | 0
CCOC(=O)C1=C(C)OC(N)=C(C#N)C12C(=O)N(C)c1ccccc12 (configuration not stated) | 91* | nt | 9 | 63* | 0 | 74
CCC(=O)N1C[C@H](C)[C@H](OC)CN(C)C(=O)c2cc(NC(=O)NC(C)C)ccc2OC[C@H]1C | nt | -1 | nt | nt | nt | nt
CCc1ccc(/C=C/C(=O)c2cc(Br)ccc(=O)c2O)cc1 | 100* | nt | 1 | -11 | ? | 95*
C=CCC[C@@H](Cc1ccc(F)cc1)C(=O)OC[C@@H](Cc1c[nH]c2ccccc12)NC(=O)[C@@H](CC=C)CC(=O)NCCO | 5 | -1 | 1 | -5 | 40* | -5
O=C(NC(=S)Nc1ccc(N2CCOCC2)cc1)c1cccc(Cl)c1 | 5 | 2 | 12 | 5 | 4 | 93*
O=C(N[C@H](CO)[C@H](O)c1ccc([N+](=O)[O-])cc1)C(Cl)Cl | 98* | 1 | nt | 9 | -1 | 98*
Cn1c(SCC(=O)c2cc3ccccc3o2)nnc1-c1ccccc1 | 9 | 11* | -4 | 25 | 0 | -9
C[C@@H]1CCCCO[C@H](CN(C)C(=O)C2CCCCC2)[C@H](C)CN([C@@H](C)CO)C(=O)c2cc(NC(=O)CCC(F)(F)F)ccc2O1 | nt | 0 | nt | nt | nt | nt
O=C(c1ccc(CS(=O)Cc2ccc(Cl)cc2)o1)N1CCN(c2ccccc2)CC1 (configuration not stated) | -6 | 0 | -3 | -2 | 0 | 94*
C[C@@H]1CN([C@@H](C)CO)C(=O)c2cc(NS(=O)(=O)c3cn(C)cn3)ccc2O[C@@H](C)CCCCO[C@H]1CN(C)Cc1ccc(C(F)(F)F)cc1 | nt | 1 | nt | nt | nt | nt
O=C(N/N=C/c1ccc(-c2cccc(C(F)(F)F)c2)o1)c1ccccc1Br | nt | nt | nt | -43 | 19 | nt
C#CCNC(=O)C1=CC(c2ccc(C#C)cc2)CC(OCCCCO)O1 (configuration not stated) | 0 | nt | 9 | nt | nt | -7
CCOc1ccc(CCNC(=O)c2ccc(CS(=O)Cc3ccc(Cl)cc3)o2)cc1OCC (configuration not stated) | 3 | 0 | 4 | 5 | 2 | 15
O=C(COC(=O)C=Cc1ccc(Cl)cc1Cl)NCCC1=CCCCC1 | 7 | nt | 5 | nt | nt | -1
O=C(Cc1ccccc1)N/N=C/c1cc(Br)cc(Br)c1O | nt | 2 | nt | -7 | 0 | nt
CC1CCCCN1C(=O)c1cccc(NC2=C(Cl)C(=O)N(Cc3ccccc3)C2=O)c1 (configuration not stated) | 4 | nt | 6 | -5 | 31* | 1
COc1ccc(S(=O)(=O)Nc2ccc3c(c2)C(=O)N(C)C[C@@H](OC)[C@H](C)CN(Cc2cc(F)ccc2F)[C@H](C)CO3)cc1 | nt | 1 | nt | nt | nt | nt
O=C(N/N=C/c1ccc(-c2cccc([N+](=O)[O-])c2)o1)c1ccc([N+](=O)[O-])cc1 | nt | 3 | nt | 12 | 146* | nt
